According to PubChem BioAssay AID1159580 (chemical genetic matrix, 2015):
Several values for one entry are separate records, joined by “and”; a condition that tells them apart may be missing. Identical values can stand only once. Among all 5,500 compounds or so, about 2,000 (36%) were called active. About 18% were inconclusive and are not listed. No stated cut-off is given here; in the data, active means normalized growth mostly below about 0.91 (no sharp cut-off); inconclusive means no clear call, values can overlap the other calls; inactive means mostly above about 0.92. The list shows a part of the results.

Assay: chemical genetic growth profiling, strain panel (AID 1159580);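 further: tested at 20 µM; growth read once vehicle control cultures reached saturation at 30 °C; 1 = growth at the plate median or of vehicle wells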
Details: S. cerevisiae deletion strains, growth OD

Measured: normalized growth

OCC(O)CN1CCN(c2ccccc2)CC1 (stereo unspecified)
inactive: locus YAL013W, strain DEP1, stronger effect = lower value 0.995 | locus YAL021C, strain ccr4, stronger effect = lower value 0.923 | locus YAL026C, strain drs2, stronger effect = lower value 0.982 | locus YAL030W, strain snc1, stronger effect = lower value 0.996 | locus YBL061C, strain skt5, stronger effect = lower value 0.989 | locus YBR009C, strain hhf1, stronger effect = lower value 1 | locus YBR021W, strain FUR4, stronger effect = lower value 0.972 | locus YBR023C, strain chs3, stronger effect = lower value 0.997 | locus YBR171W, strain sec66, stronger effect = lower value 0.968 | locus YBR229C, strain ROT2, stronger effect = lower value 0.984 | locus YBR231C, strain swc5, stronger effect = lower value 0.999 | locus YBR279W, strain paf1, stronger effect = lower value 0.974 | locus YCL011C, strain gbp2, stronger effect = lower value 0.977 | locus YCL016C, strain dcc1, stronger effect = lower value 0.988 | locus YCL029C, strain bik1, stronger effect = lower value 0.978 | locus YCL061C, strain MRC1, stronger effect = lower value 0.973 | locus YCL069W, strain vba3, stronger effect = lower value 0.989 | locus YCR088W, strain abp1, stronger effect = lower value 0.98 | locus YDL005C, strain med2, stronger effect = lower value 0.963 | locus YDL035C, strain GPR1, stronger effect = lower value 1.02 | locus YDL040C, strain nat1, stronger effect = lower value 0.979 | locus YDL074C, strain BRE1, stronger effect = lower value 0.984 | locus YDL101C, strain DUN1, stronger effect = lower value 0.984 | locus YDL134C, strain PPH21, stronger effect = lower value 0.991 | locus YDL185W, strain tfp1, stronger effect = lower value 0.99 | locus YDL192W, strain arf1, stronger effect = lower value 0.995 | locus YDR001C, strain nth1, stronger effect = lower value 0.98 | locus YDR069C, strain doa4, stronger effect = lower value 0.982 | locus YDR101C, strain arx1, stronger effect = lower value 0.965 | locus YDR137W, strain rgp1, stronger effect = lower value 0.95 | locus YDR150W, strain NUM1, stronger effect = lower value 1 | locus YDR159W, strain sac3, stronger effect = lower value 1.01 | locus YDR162C, strain NBP2, stronger effect = lower value 1.01 | locus YDR195W, strain ref2 0.967 | locus YDR297W, strain sur2, stronger effect = lower value 0.982 | locus YDR318W, strain mcm21, stronger effect = lower value 0.989 | locus YDR334W, strain swr1, stronger effect = lower value 0.945 | locus YDR335W, strain msn5, stronger effect = lower value 0.978 | locus YDR388W, stronger effect = lower value 0.991 | locus YDR392W, strain spt3, stronger effect = lower value 0.931 | locus YDR502C, strain sam2, stronger effect = lower value 0.995 | locus YEL003W, strain gim4, stronger effect = lower value 0.938 | locus YEL037C, strain rad23, stronger effect = lower value 0.986 | locus YEL061C, strain CIN8 (second series), stronger effect = lower value 0.985 | locus YEL061C, strain CIN8, stronger effect = lower value 1 | locus YER015W, strain faa2, stronger effect = lower value 1 | locus YER016W, strain bim1, stronger effect = lower value 0.991 | locus YER110C, stronger effect = lower value 0.988 | locus YER111C, strain swi4, stronger effect = lower value 0.983 | locus YER155C, strain BEM2 (second series), stronger effect = lower value 1 | locus YER155C, strain BEM2, stronger effect = lower value 0.977 | locus YER167W, strain BCK2, stronger effect = lower value 1.01 | locus YGL078C, strain dbp3, stronger effect = lower value 0.991 | locus YGL086W, strain mad1, stronger effect = lower value 0.998 | locus YGL167C, strain pmr1, stronger effect = lower value 0.998 | locus YGL173C, strain kem1, stronger effect = lower value 0.978 | locus YGL227W, strain vid30, stronger effect = lower value 0.985 | locus YGL240W, strain doc1, stronger effect = lower value 1.01 | locus YGL248W, strain PDE1, stronger effect = lower value 0.975 | locus YGL253W, strain hxk2, stronger effect = lower value 0.993 | locus YGR078C, strain PAC10, stronger effect = lower value 0.99 | locus YGR135W, strain pre9, stronger effect = lower value 0.98 | locus YGR229C, strain SMI1, stronger effect = lower value 1.01 | locus YGR252W, strain gcn5, stronger effect = lower value 1.08 | locus YHR013C, strain ard1, stronger effect = lower value 0.953 | locus YHR027C, strain rpn1, stronger effect = lower value 0.984 | locus YHR030C, strain SLT2, stronger effect = lower value 0.991 and 0.969 | locus YHR079C, strain IRE1 (second series), stronger effect = lower value 0.991 | locus YHR079C, strain IRE1, stronger effect = lower value 0.965 | locus YHR094C, strain hxt1, stronger effect = lower value 0.992 | locus YHR129C, strain ARP1, stronger effect = lower value 0.985 | locus YHR142W, strain chs7, stronger effect = lower value 0.932 | locus YHR200W, strain rpn10, stronger effect = lower value 0.993 | locus YIL066C, strain RNR3, stronger effect = lower value 1 | locus YIL073C, strain SPO22, stronger effect = lower value 1.03 | locus YIL125W, strain kgd1, stronger effect = lower value 1 | locus YIR030C, strain dcg1, stronger effect = lower value 0.988 | locus YJL092W, strain hpr5, stronger effect = lower value 0.965 | locus YJL095W, strain BCK1 (second series), stronger effect = lower value 0.989 | locus YJL095W, strain BCK1, stronger effect = lower value 0.981 and 0.975 | locus YJL115W, strain asf1, stronger effect = lower value 0.965 | locus YJL129C, strain trk1, stronger effect = lower value 0.957 | locus YJL134W, strain LCB3, stronger effect = lower value 0.988 | locus YJL154C, strain vps35, stronger effect = lower value 0.983 | locus YJL164C, strain tpk1, stronger effect = lower value 0.966 | locus YJL166W, strain qcr8, stronger effect = lower value 1 | locus YJL168C, strain set2, stronger effect = lower value 0.983 | locus YJL187C, strain SWE1 (second series), stronger effect = lower value 0.988 | locus YJL187C, strain SWE1, stronger effect = lower value 0.981 | locus YJR043C, strain POL32, stronger effect = lower value 0.977 | locus YJR066W, strain TOR1, stronger effect = lower value 0.908
